Data on nine compounds can be found in PubChem BioAssay (NCATS).

Experiment [1] is described as follows: Drug repurposing screens with cells derived from glioblastoma tumor samples (AID 1345199). Note: nearly all actives have a fitted effect of over 40% in size. The note with it: GBM patient neurospheres viability, ATP luminescence, 48 h. Summed up: (§1)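 Primary testing used CD133+ neurospheres from four GBM patients, seven concentrations, 48 h exposure and ATP-based viability; confirmation added three slower-growing patient lines.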

A further experiment has as its system astro (control astrocytes). Described as above. The note with it: viability, ATP luminescence, 48 h; series mostly up to 45.9 µM. Summed up: as §1
[2] abbreviates: at 45.9 µM (top of the series), tumour line B.
Where [3] appears, read: at 45.9 µM (top of the series), tumour line D.
The mark [4] stands for this setting: at 46 µM (top of the series), tumour line A.
Where [5] appears, read: at 46.1 µM (top of the series), tumour line C.

Results filed as inconclusive are left out. A number with no mark means an inactive call. The source made the active and inactive calls. Calls come from the whole dose curve; as a rule, active = well fitted inhibition curve with a large enough effect; inconclusive = small, poorly fitted or top-dose-only effect; inactive = flat fitted curve, though single readings scatter.
% is set by controls: 0 for no effect and ±100 for the full control effect; potency is the fitted concentration of half-maximal effect.

With `OCCc1ccccc1`, the activity, negative = cell killing in experiment [1] (setting [2]) was -16.7%; in experiment [1] (setting [3]), -5.39%; in experiment [1] (setting [4]), -18.5%; in experiment [1] (setting [5]), 13.1%. The Potency result in the experiment on astro is “inactive”.

In the case of `Nc1ncnc2nc[nH]c12`, the activity, negative = cell killing is 11.8% in experiment [1] (setting [2]), 4.13% in experiment [1] (setting [3]), -8.57% in experiment [1] (setting [4]) and 8.85% in experiment [1] (setting [5]). In the experiment with astro, the Potency result is “inactive”.

Consider `COc1cc(NS(=O)(=O)c2ccc(N)cc2)nc(C)n1`, for which the activity, negative = cell killing was -1.01% in experiment [1] (setting [2]), -8.58% in experiment [1] (setting [3]), -28.7% in experiment [1] (setting [4]) and 5.24% in experiment [1] (setting [5]). In addition, the Potency entry with astro is “inactive”.

For `O=C(O)Cc1ccc(OCCNC[C@H](O)c2ccccc2)cc1`, the activity, negative = cell killing in experiment [1] (setting [2]) was -8.45%; in experiment [1] (setting [3]), 5.34%; in experiment [1] (setting [4]), -29.2%; in experiment [1] (setting [5]) it was 9.13%. Moreover, the Potency entry in the experiment with astro is “inactive”.

In the case of `CC(COc1ccccc1)NN` (stereo unspecified), the activity, negative = cell killing is -5.24% in experiment [1] (setting [2]), 14.4% in experiment [1] (setting [3]), -26.7% in experiment [1] (setting [4]) and 4.61% in experiment [1] (setting [5]). In addition, the Potency result in the experiment on astro is “inactive”.

Take `CC(=O)Nc1ccn(C2COC(COC(=O)c3ccccc3)O2)c(=O)n1` (stereo unspecified): the activity, negative = cell killing is -21.5% in experiment [1] (setting [2]) and -14.9% in experiment [1] (setting [5]).

For the compound `CCCCC/C=C\C/C=C\CCCCCCCC(=O)NC(C)c1ccccc1` (stereo unspecified), the activity, negative = cell killing in experiment [1] (setting [2]) was -3.69%; in experiment [1] (setting [3]), -27.1%; in experiment [1] (setting [5]), -9.18%. The Potency in experiment [1] (tumour line A) is 11.2 µM (active). In addition, the Potency result in the experiment on astro was “inactive”.

As to `O=C(OCC(COC(=O)c1cccnc1)(COC(=O)c1cccnc1)COC(=O)c1cccnc1)c1cccnc1`, the activity, negative = cell killing in experiment [1] (setting [2]) was -3.98%; in experiment [1] (setting [3]), 3.04%; in experiment [1] (setting [5]), -10.2%. For the same compound, in experiment [1] (tumour line A), the Potency was 14.1 µM (active). In the experiment with astro, the Potency result was “inactive”.

In the case of `CSc1ccc(/C=C2/C(C)=C(CC(=O)O)c3cc(F)ccc32)cc1`, the activity, negative = cell killing was -6.37% in experiment [1] (setting [2]), -11.2% in experiment [1] (setting [3]), -24% in experiment [1] (setting [4]) and -7.45% in experiment [1] (setting [5]).
